Measured values as given in PubChem BioAssay AID2551 (National Center for Advancing Translational Sciences (NCATS), 2010).
Hit rate of the full screen: of about 310,000 compounds, about 17,000 (5.5%) were called active. Another 11% or so got no clear call; they are omitted. The call rests on the fitted dose curve; in most records, active means well fitted inhibition curve with a large enough effect; inconclusive means small, poorly fitted or top-dose-only effect, or effect the other way; inactive means no such curve, though single readings can be large or run the other way. Shown is part of a subset that was picked to be rich in actives. A call without a number means that no potency is given here.
Further: nearly all actives have a fitted effect of over 60% in size.
Potency means the concentration at half of the fitted maximal effect.

Each molecule was assayed against Nuclear receptor ROR-gamma (Mus musculus) (UniProt P51450) (assay: qHTS for inhibitors of ROR gamma transcriptional activity). Settings: Drosophila S2 Gal4-RORgamma UAS-luciferase reporter, 20 h; series mostly up to 53.6 µM.
Sequence of Nuclear receptor ROR-gamma (Mus musculus) (P51450 whole entry, looked up, the tested form may be a part): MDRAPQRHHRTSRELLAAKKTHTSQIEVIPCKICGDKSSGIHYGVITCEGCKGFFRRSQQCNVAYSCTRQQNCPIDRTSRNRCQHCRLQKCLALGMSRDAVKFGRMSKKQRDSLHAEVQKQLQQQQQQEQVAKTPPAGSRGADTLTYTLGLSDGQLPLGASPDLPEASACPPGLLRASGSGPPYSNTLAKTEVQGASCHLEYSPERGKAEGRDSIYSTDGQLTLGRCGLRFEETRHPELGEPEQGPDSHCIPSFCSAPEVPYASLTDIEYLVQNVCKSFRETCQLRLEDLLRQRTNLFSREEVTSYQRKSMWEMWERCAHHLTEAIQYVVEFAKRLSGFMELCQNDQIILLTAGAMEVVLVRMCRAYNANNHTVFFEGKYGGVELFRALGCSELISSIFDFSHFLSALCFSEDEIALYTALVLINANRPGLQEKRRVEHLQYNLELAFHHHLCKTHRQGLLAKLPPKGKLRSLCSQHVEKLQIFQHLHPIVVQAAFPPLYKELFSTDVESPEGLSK
Procedure, shortened: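 ROR gamma transcriptional activity was tracked as Gal4-UAS luciferase output in stably transfected Drosophila Schneider cells, with compound added 1 hr before 700 uM copper sulfate induction and a 20 hr ambient-temperature incubation.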
In the case of `O=C(c1cn(-c2ccccc2)nc1-c1cc2ccccc2oc1=O)N1CCOCC1`, the Potency was “inactive”.
For `Cc1cc(C)n(-c2ccc(NC(=O)C3CCCCN3C(=O)c3cccs3)cc2)n1` (stereo not given), the Potency was “inactive”.
`C[N+](C)(C)CCNC(=O)c1cc[n+](Cc2ccccc2)c(/C=N/O)c1` was tested, and the Potency was “inactive”.
For `CC(NC(=S)Nc1ccccc1)C(c1cccs1)N1CCOCC1` (stereo not given), the Potency was 11.2 µM (active).
For `c1cnc(N2CCN(c3ccc4ccccc4n3)CC2)nc1`, the Potency was “inactive”.
With `Cc1ccc(S(=O)(=O)NCCC(=O)Nc2cccc(S(N)(=O)=O)c2)cc1C` the Potency was “inactive”.
With `C=CCc1ccccc1OCC(=O)N/N=C/c1ccccc1OCC` the Potency was “inactive”.
`Nc1nc(CC(=O)CSc2ccc(Cl)cc2)nc(Nc2ccc(F)cc2)n1` was tested, and the Potency was 14.1 µM (active).
In the case of `Cc1ccc2nc(SCC(=O)NC3CCCC3)[nH]c2c1`, the Potency was “inactive”.
`CC1CC(C)CN(C(=O)CCNC(=O)Cn2cnc3ccccc3c2=O)C1` (stereo not given) was tested, and the Potency was “inactive”.
With `S=C(NCc1cccs1)Nc1ccc(Cl)cc1` the Potency was 6.31 µM (active).
`COc1cccc(C(=O)NNS(=O)(=O)c2ccc(F)cc2)c1` was tested, and the Potency was “inactive”.
With `CCCOc1ccc(C(=O)C(CCC(CNCC)C(=O)c2ccc(OCCC)cc2)CNCC)cc1` (stereo not given) the Potency was 15.8 µM (active).
In the case of `Cc1ccc(C(C)C)cc1OCC(=O)Nc1ccccc1N1CCCC1`, the Potency was “inactive”.
With `COc1cccc2sc(N(CCCN(C)C)C(=O)CCS(=O)(=O)c3ccccc3)nc12` the Potency was 11.2 µM (active).
For `Cc1ccc(C(C(=O)NCC2CCCO2)N(C(=O)c2snc(C(N)=O)c2N)c2ccc(C(C)C)cc2)o1` (stereo not given), the Potency was “inactive”.
In the case of `CCOC(=O)C1CCCN(S(=O)(=O)c2ccc3c(c2)C(C)(C)C(=O)N3C)C1` (stereo not given), the Potency was “inactive”.
For `C#CCOc1ccccc1/C=C1/C(=O)ON=C1C`, the Potency was “inactive”.
For `Nc1ccc(C(=O)Nc2ccccc2N)cc1`, the Potency was “inactive”.
For `COc1ccc(C(=O)NC(=S)N2CCCCC2c2cccnc2)cc1OC` (stereo not given), the Potency was 0.891 µM (active).
`Cc1ccc(-n2c(C)cc(/C=N\NC(=O)CC(=O)NC(C)C)c2C)cc1` was tested, and the Potency was “inactive”.
For `CCC(=O)N1c2ccc(S(=O)(=O)NCc3ccco3)cc2CC1C` (stereo not given), the Potency was “inactive”.
`CCN(CC)CCN1C(=O)C2C(C(=O)Nc3ccc(Br)cc3)C3C=CC2(O3)C1C(=O)NC1CCCCC1` (stereo not given) was tested, and the Potency was “inactive”.
For `COc1ccc(CNC(=O)[C@H](Cc2c[nH]c3ccccc23)NC(C)=O)cc1OC`, the Potency was “inactive”.
`COc1cccc(C(=O)OCc2cc(=O)oc3c(C)c(C)ccc23)c1OC` was tested, and the Potency was “inactive”.
In the case of `Cc1c(C(=O)N2CCCC2)c(S(=O)(=O)NCC(C)c2ccccc2)c(C)n1C` (stereo not given), the Potency was “inactive”.
For `CCNC(=S)N1CCN(C(=O)c2ccco2)CC1`, the Potency was “inactive”.
With `COC(=O)c1sc2[nH]c(=S)n(N)c(=O)c2c1C` the Potency was 7.08 µM (active).
In the case of `Cc1ccc(-c2n[nH]c(=S)n2/N=C/c2cc3c(cc2[N+](=O)[O-])OCO3)cc1`, the Potency was “inactive”.
For `Cc1ccsc1C(=O)OCC(=O)c1cc(C)n(CC2CCCO2)c1C` (stereo not given), the Potency was 3.98 µM (active).
In the case of `CN(C)CCCNC(=S)N1CCN(c2nc(-c3ccccc3)cs2)CC1`, the Potency was “inactive”.
In the case of `S=c1[nH]nc(-c2ccncc2)n1/N=C/c1ccccc1Cl`, the Potency was “inactive”.
With `C/C(=N\NC(=S)NCc1ccccc1)c1ccc(Cl)cc1` the Potency was 3.55 µM (active).
For `COc1cc(C(=O)OC2CCOC2=O)c([N+](=O)[O-])cc1OC` (stereo not given), the Potency was “inactive”.
`COc1ccccc1-c1nnc(NC(=O)c2ccc3ncsc3c2)o1` was tested, and the Potency was 0.501 µM (active).
In the case of `CCNC(=O)c1cnn(-c2ccccc2)c1-c1ccccc1`, the Potency was “inactive”.
For `Cc1cccn2c(=O)c(/C=C(\C#N)C(N)=O)c(N3CCCCCC3)nc12`, the Potency was “inactive”.
In the case of `CCOc1ccc(C(O)Cc2nc3ccccc3n2C)cc1` (stereo not given), the Potency was “inactive”.
In the case of `CC(=O)Nc1cccc(C(=O)Nc2nc(C)cs2)c1`, the Potency was “inactive”.
With `Cc1cccc[n+]1CC(=O)c1ccccc1` the Potency was “inactive”.
In the case of `O=C1c2cccc3c([N+](=O)[O-])ccc(c23)C(=O)N1CC1CCCO1` (stereo not given), the Potency was 15.8 µM (active).
`CC(C)Cn1cnc2c1c(=O)n(CC(=O)NN)c(=O)n2Cc1ccccc1` was tested, and the Potency was “inactive”.
With `O=C(Cc1cccs1)Nc1ccc([N+](=O)[O-])cc1` the Potency was “inactive”.
For `COc1cc(Cl)ccc1OCc1cc(C(=O)N(C)CCc2c(C)n[nH]c2C)no1`, the Potency was “inactive”.
In the case of `O=C(Cc1ccccc1)NC(=S)Nc1ccc(N2CCCCC2)cc1`, the Potency was 2.24 µM (active).
With `CC1(C)Cc2ccccc2-c2nc(CN3CCOCC3)[nH]c(=O)c21` the Potency was “inactive”.
`Fc1ccc(COc2ccc(-c3nnco3)cc2)cc1` was tested, and the Potency was “inactive”.
`C/C(=N\c1nc2ccccc2n1C)c1cc(Cl)ccc1O` was tested, and the Potency was “inactive”.
With `O=[N+]([O-])c1ccccc1N/N=C1\CCc2ccccc21` the Potency was “inactive”.
With `O=C(CN(C(=O)CCC(=O)Nc1nccs1)c1ccc(F)cc1)NCc1ccc2c(c1)OCO2` the Potency was “inactive”.
`NC(=O)Nc1ccccc1C(=O)NCCc1ccccc1` was tested, and the Potency was “inactive”.
In the case of `CC1CC(C)CN(c2ccc(S(=O)(=O)N3CCOCC3)cc2)C1` (stereo not given), the Potency was “inactive”.
With `O=C(O)/C=C/c1ccc2c(c1)OCCO2` the Potency was “inactive”.
In the case of `COc1cc(/C(=C/c2ccccc2)c2ccccc2)c2c(c1)oc1ccccc12`, the Potency was “inactive”.
With `C/C(=N\NC(=O)c1cccnc1)c1ccc(-c2ccccc2)cc1` the Potency was “inactive”.
In the case of `O=C(Cc1ccccc1Cl)N1CCOCC1`, the Potency was “inactive”.
`COc1ccc(Br)cc1/C=N/Nc1ccc(Cl)c(C(=O)O)c1` was tested, and the Potency was “inactive”.
For `O=C(OCC(=O)N1CCN(C(=O)c2ccco2)CC1)c1cccc(O)c1`, the Potency was “inactive”.
In the case of `O=C(Cc1cccc2ccccc12)NNC(=O)Nc1ccc(Cl)cc1`, the Potency was “inactive”.
For `CC(C)c1ccc(NC2CCCN(C(=O)c3ccncc3)C2)cc1` (stereo not given), the Potency was 2.51 µM (active).
In the case of `Cc1ccc(NC(=O)CSc2nnc(CNC(=O)c3ccccc3F)o2)cc1Cl`, the Potency was “inactive”.
`O=C(NCCCn1ccnc1)c1cc(Br)c(Br)s1` was tested, and the Potency was “inactive”.
`COc1ccccc1NC(=O)c1ccc(C)s1` was tested, and the Potency was “inactive”.
In the case of `Cc1ccc(C(=O)NC2CCN(C(=O)Nc3ccc(F)cc3)CC2)cc1`, the Potency was “inactive”.
For `COc1ccc(C(=O)NC2CC2)cc1OC1CCN(C/C=C/c2ccccc2)CC1`, the Potency was “inactive”.
In the case of `COc1ccc(C(CNC(=O)c2cc3c(s2)CCCC3)N2CCOCC2)cc1` (stereo not given), the Potency was “inactive”.
For `CCc1cccc(CC)c1NC(=S)NCc1ccc2[nH]c(C)cc2c1`, the Potency was 2.51 µM (active).
`COc1ccc(C(=O)O/N=C(\N)Cc2ccc(Cl)cc2Cl)cc1OC` was tested, and the Potency was 15.8 µM (active).
For `COc1ccc(Nc2nc(=O)[nH]nc2C)cc1`, the Potency was “inactive”.
With `COc1ccc(C(=O)CCC(=O)Nc2ccc(Cl)cc2)cc1` the Potency was “inactive”.
For `O=S(=O)(O)c1nc2ccccc2n1Cc1ccc(Cl)cc1`, the Potency was “inactive”.
For `CCOc1cc(NC(=O)c2ccccn2)c(OCC)cc1NC(=O)c1ccc(OC)cc1`, the Potency was “inactive”.
`C=C(C)COc1ccc(-c2n[nH]c(C)c2-c2ccccc2)c(O)c1` was tested, and the Potency was 7.08 µM (active).
`O=C(Nc1cccc(-c2cccc(Cl)c2)c1)C1CCN(C2CCC2)CC1` was tested, and the Potency was “inactive”.
With `O=C(Nc1ccccc1F)c1ccccc1-c1ccccc1` the Potency was “inactive”.
With `O=C(O)Cc1ccc(NC(=O)c2cccs2)cc1` the Potency was “inactive”.
For `CCC1=Nc2cc(C(=O)NCCCN3CCOCC3)ccc2Sc2ccc(Br)cc21`, the Potency was “inactive”.
In the case of `Cc1ccc(/C=N/NC(=S)Nc2cccc(S(=O)(=O)N(C)C)c2)o1`, the Potency was 1.26 µM (active).
In the case of `Cc1ccc(C(=O)COC(=O)CCN2C(=O)C3C4CCC(C4)C3C2=O)cc1C` (stereo not given), the Potency was “inactive”.
`CCn1ccnc1CN(C)C(=O)c1cc(COc2ccc(-n3cncn3)cc2)on1` was tested, and the Potency was “inactive”.
In the case of `CCN1CCCC1CNC(=O)c1cc2c(=O)n(C)c3ccccc3c2n1C` (stereo not given), the Potency was 3.98 µM (active).
In the case of `COc1ccc(C(C(=O)NCC2CCCO2)N(C(=O)Cn2nnc3ccccc32)c2ccc(NC(C)=O)cc2)cc1OC` (stereo not given), the Potency was “inactive”.
In the case of `Cc1ccccc1C(=O)NC(=S)Nc1ccc(N2CCN(C(=O)c3ccccc3)CC2)cc1`, the Potency was 22.4 µM (active).
With `CCc1nnc(NS(=O)(=O)c2ccc(N=Cc3c(C)[nH]n(-c4ccc(C)cc4)c3=O)cc2)s1` the Potency was “inactive”.
With `O=C(NCCCn1ccnc1)Nc1ccc(Cl)cc1Cl` the Potency was “inactive”.
In the case of `Cc1cccc(NC(=S)Nc2ccc3cn[nH]c3c2)c1`, the Potency was “inactive”.
For `Cc1csc(NC(=O)Nc2ccccc2[N+](=O)[O-])n1`, the Potency was “inactive”.
In the case of `COc1ccc(C(=O)NC2=NCCS2)c(OC)c1`, the Potency was 11.2 µM (active).
With `O=C(CNC(=O)[C@@H]1Cc2ccccc2CN1)NC1CCCCC1` the Potency was “inactive”.
`O=C(Cc1cc(=O)[nH][nH]1)N/N=C/c1ccccc1[N+](=O)[O-]` was tested, and the Potency was “inactive”.
`COc1ccc(C(=O)CSc2nnc(-c3ccco3)o2)cc1` was tested, and the Potency was “inactive”.
In the case of `CCOC(=O)c1sc(=NC(=O)c2ccc(Br)cc2)n(C)c1C`, the Potency was “inactive”.
For `CN(CC(=O)Nc1ccccc1F)CC(=O)Nc1ccccc1Br`, the Potency was “inactive”.
For `O=C(NCc1ccccn1)c1cc(Br)ccc1Cl`, the Potency was “inactive”.
For `CN(CCC1CCOCC1)C(=O)CC1C(=O)NCCN1Cc1cccc(F)c1` (stereo not given), the Potency was “inactive”.
For `CN(CC1CCCN(CCc2cccc(C(F)(F)F)c2)C1)C(=O)c1ccc2nc[nH]c2c1` (stereo not given), the Potency was “inactive”.
With `CCSc1nc2sc3c(c2c(=O)n1-c1ccc(C)cc1)CCN(C)C3` the Potency was “inactive”.
For `COc1ccc(CNC(=O)/C(C#N)=C/c2cccc(OC)c2OC)cc1`, the Potency was “inactive”.
In the case of `COc1cc(/C=C(\C#N)c2nc3ccccc3[nH]2)ccc1O`, the Potency was “inactive”.
In the case of `Cc1ccnc(NC(=O)CCNS(=O)(=O)c2ccc(C)c(C)c2)c1`, the Potency was 10 µM (active).
`C=CCn1c(C)cc(C2=NNC(=NCC)SC2)c1C` was tested, and the Potency was 0.562 µM (active).
With `COc1ccc(OCc2cc(C(=O)NCC3(C)COC3)no2)c(Cl)c1` the Potency was “inactive”.
In the case of `Cn1c(C(=O)N2CCCC(C(=O)NCc3ccccc3)C2)cc2sccc21` (stereo not given), the Potency was “inactive”.
In the case of `COc1ccc(C(O)(C2CCCCC2)C(CN2CCCC2)c2ccccc2)cc1` (stereo not given), the Potency was “inactive”.
For `Cc1ccc(N=Nc2c(C)[nH]n(-c3ccccc3)c2=O)cc1`, the Potency was “inactive”.
For `CCC1C/C(=C/c2cccs2)C(=O)/C(=C/c2cccs2)C1` (stereo not given), the Potency was “inactive”.
For `Cc1cnc(NC(=O)CSc2nnc(C)s2)s1`, the Potency was “inactive”.
With `COc1ccc(/C=C(/NC(=O)c2ccccc2)C(=O)Nc2cccc(C(=O)O)c2)cc1` the Potency was “inactive”.
In the case of `Cc1ccc(NC2=C(Cl)C(=O)OC2OC(=O)c2ccccc2C)cc1` (stereo not given), the Potency was “inactive”.
In the case of `CC(=O)NCC(=O)NC1CCCc2c1cnn2-c1ccccc1F` (stereo not given), the Potency was “inactive”.
